Assay results from publication PMC4336329 (PLoS ONE, 2015).
Hit rate of the full screen: of about 310,000 compounds, about 2,200 (0.71%) showed an effect of 50% or more. The effect is printed as a negative number. For the sample, strong results were picked, then their nearest neighbours and some compounds at random.

Target: human ether-à-go-go-related gene (hERG) potassium channel (human, UniProt Q12809)
Experiment: primary screen, population patch clamp on CHO cells stably expressing hERG; higher = less effect of the substance
Method: Briefly, Chinese hamster ovary (CHO) cells stably expressing the hERG channel were dislodged from tissue culture flasks and dispensed into PPC plates. […] During the recording, background leak currents were estimated by a 100 ms step to -80 mV from an initial holding potential of -70 mV and subtracted from the subsequent current measurement. The campaign was conducted in two phases using slight differences in recording protocol. In the first phase, the initial voltage pulse used a 100 ms step to -30 mV from a holding potential of -70 mV, a 2 s conditioning step to +25 mV, and a 2 s test step to -30 mV. During the second phase of the screen, the potential during the conditioning step was raised to +45 mV. In both phases of the campaign, a secondary voltage pulse was applied using the same parameters as the second phase initial pulse. The initial and secondary pulses were applied in the absence of compound, and upon application of 1 μM and 10 μM test concentrations. Small molecule effects on hERG current density were quantified by […].

Chain of human ether-à-go-go-related gene (hERG) potassium channel (Q12809 whole entry, looked up): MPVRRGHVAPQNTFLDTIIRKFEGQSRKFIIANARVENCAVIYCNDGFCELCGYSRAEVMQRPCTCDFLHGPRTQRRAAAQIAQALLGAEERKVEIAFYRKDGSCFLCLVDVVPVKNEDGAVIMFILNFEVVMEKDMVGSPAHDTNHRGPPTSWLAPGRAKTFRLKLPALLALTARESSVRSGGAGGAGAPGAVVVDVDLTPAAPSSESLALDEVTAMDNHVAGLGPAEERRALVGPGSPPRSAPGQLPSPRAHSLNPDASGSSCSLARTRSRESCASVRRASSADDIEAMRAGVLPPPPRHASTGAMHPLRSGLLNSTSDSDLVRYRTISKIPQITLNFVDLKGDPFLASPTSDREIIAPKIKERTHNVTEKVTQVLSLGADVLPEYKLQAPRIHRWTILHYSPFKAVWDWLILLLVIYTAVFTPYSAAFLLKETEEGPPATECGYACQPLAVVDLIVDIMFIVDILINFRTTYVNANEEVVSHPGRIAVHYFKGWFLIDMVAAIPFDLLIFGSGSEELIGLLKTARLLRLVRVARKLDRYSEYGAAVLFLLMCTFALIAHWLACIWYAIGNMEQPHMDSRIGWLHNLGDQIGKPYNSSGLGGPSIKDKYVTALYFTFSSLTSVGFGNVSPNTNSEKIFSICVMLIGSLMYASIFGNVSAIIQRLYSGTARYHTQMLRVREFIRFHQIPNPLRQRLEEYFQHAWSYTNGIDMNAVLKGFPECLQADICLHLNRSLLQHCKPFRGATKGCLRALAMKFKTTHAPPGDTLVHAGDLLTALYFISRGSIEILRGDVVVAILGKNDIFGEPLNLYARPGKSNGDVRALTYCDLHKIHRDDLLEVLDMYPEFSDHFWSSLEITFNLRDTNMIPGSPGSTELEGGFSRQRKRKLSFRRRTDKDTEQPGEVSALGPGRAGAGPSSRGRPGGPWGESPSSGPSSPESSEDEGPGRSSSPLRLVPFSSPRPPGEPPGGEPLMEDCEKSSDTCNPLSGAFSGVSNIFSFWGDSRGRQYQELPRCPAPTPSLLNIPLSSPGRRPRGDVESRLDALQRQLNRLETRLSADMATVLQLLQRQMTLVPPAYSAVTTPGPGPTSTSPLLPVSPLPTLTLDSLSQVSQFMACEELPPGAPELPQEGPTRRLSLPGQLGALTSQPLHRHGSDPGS

Row | SMILES | hERG current change (%, negative = inhibition) at 1uM [%]
1 | O=C(COc1ccc2ccccc2c1)N1CCN(Cc2ccncc2)CC1.O=C(O)C(=O)O | -14.8
2 | CCCCC(=O)N1CCN(c2ccc(OC)cc2[N+](=O)[O-])CC1 | -54.5
3 | COc1ccc(CCNC(=O)C2CCN(Cc3nc(-c4cccc(Cl)c4)oc3C)CC2)cc1OC | -80.9
4 | CCC(=O)O[C@]1(C(=O)CCl)[C@@H](C)C[C@H]2[C@@H]3CCC4=CC(=O)C=C[C@]4(C)[C@@]3(F)[C@@H](O)C[C@@]21C | 18
5 | COc1ccc(N2CCN(CC(O)c3c[nH]c4ccc(OC)cc34)CC2C)cc1 (centres unmarked) | -50.6
6 | Cc1nnc(SCC(=O)Nc2sc3c(c2C(N)=O)CCC(C)C3)[nH]c1=O (centres unmarked) | 10.6
7 | COc1cccc2c1OCC(CN1CCN(Cc3ccccc3F)C(CCO)C1)=C2 (centres unmarked) | 12
8 | Cc1cccc(C)c1NC(=S)NCc1ccncc1 | 16
9 | CCCOc1ccccc1N/C(N)=N/c1nc(C)cc(C)n1 | -59.4
10 | CCS(=O)(=O)NCCCc1ccccc1 | -5.33
11 | O=C(CN1C(=O)C2CC=CCC2C1=O)N1CCN(c2ccc([N+](=O)[O-])cc2)CC1 (centres unmarked) | -64.2
12 | COCCn1c(C)cc(C(=O)CSc2nnnn2C2CCCC2)c1C | -58.4
13 | C=CCn1c(SCC(=O)N(C)C2CCS(=O)(=O)C2)nc2ccccc2c1=O (centres unmarked) | -36.1
14 | COc1c(/C=N/NC(=O)c2ccccc2O)c(CCN(C)C(C)=O)cc2c1OCO2 | 8.13
15 | Cn1c(C(=O)NCCCN2CCCCC2)cc2sccc21 | -13.7
16 | COc1cccc(NC(=O)NCCCN2CCN(c3ccc(F)cc3)CC2)c1 | -51
17 | O=C(Nc1cccc(-c2cccc(F)c2)c1)C1CCN(C2CCC2)CC1 | -26.1
18 | C[C@]12CCC(=O)CC1CCC1C2CC[C@]2(C)C(OC(=O)CCC(=O)O)CCC12 (some centres unmarked) | 9.84
19 | NC(=O)c1ccccc1NC(=O)c1cc(S(=O)(=O)N2CCCCC2)ccc1N1CCOCC1 | -60.5
20 | CCN(CC)CCNC(C(=O)Nc1ccc([N+](=O)[O-])cc1Br)c1ccccc1 (centres unmarked) | -86.5
21 | COc1ccc(CCC(=O)N2CCN(C(=O)c3ccccc3)CC2)cc1 | 14.6
22 | OCCC1CN(Cc2cccn2-c2ncccn2)CCN1Cc1ccc(F)cc1 (centres unmarked) | -74.7
23 | O=C(Nc1ccnn1C1CCN(Cc2ccc3nonc3c2)CC1)c1cccc(F)c1 | -1.92
24 | CCCSC1=C(C#N)C(c2ccc(Cl)cc2Cl)CC(=O)N1 (centres unmarked) | 11.8

Row | SMILES | hERG current change (%, negative = inhibition) at 1uM [%]
25 | O=C1NC(C(F)(F)F)(C(F)(F)F)N=C2SC=CN12 | 1.69
26 | CC(C)(C)NC(=O)c1ccc2nsnc2c1 | 6.08
27 | COc1ccc(/C=C(/NC(=O)c2ccc(Br)cc2)C(=O)N2CCOCC2)cc1 | 7.06
28 | COc1ccccc1NC(=S)NC(=O)/C=C/c1cccs1 | 12.3
29 | Cl.Oc1ccc(Nc2nc(N3CCCC3)c3ccccc3n2)cc1 | -62.7
30 | COC(=O)[C@H](CCSC)NC(=O)Nc1cc(C)ccc1C | 11.7
31 | N#Cc1ccccc1NC(=O)C1SC(=Nc2ccccc2)C(C(=O)Nc2ccc(Cl)cc2)=C1N (centres unmarked) | 6.56
32 | CCCCn1c(N)c(N(CCOC)C(=O)c2ccc(OCc3c(C)noc3C)cc2)c(=O)[nH]c1=O | 19
33 | Cc1cc(NC(=O)NCc2ccccc2)c(=O)n(Cc2ccccc2F)c1 | 7.05
34 | Cc1ccccc1OCCC(=O)Nc1ccc(F)c(Cl)c1 | 13.7
35 | COCCn1c(SCC(=O)N2CCCCC2)nc2ccccc2c1=O | -30.8
36 | CCO[C@@H]1OC(C(=O)N2CCN(Cc3ccc4c(c3)OCO4)CC2)=C[C@H](c2ccc(C(F)(F)F)cc2)[C@H]1CCCO | 3.44
37 | CCCCCCn1c(=O)[nH]c2c(c1=O)CCC2 | 11.6
38 | Cc1ccc(S(=O)(=O)N2CCCCC2)cc1C(=O)N(CCc1ccccc1)Cc1ccccc1 | 12.2
39 | Br.COc1ccc(C(=O)Cn2c(=N)n(C)c3ccccc32)cc1 | -9.98
40 | CCN(CCNC(=O)CCCn1nc(C)n2c(cc3sccc32)c1=O)c1ccccc1 | -1.14
41 | CC(C)(C)n1ncc2c(=O)n(Cc3cccc(Cl)c3)cnc21 | -10.1
42 | CCOc1ccccc1CN1CCN(Cc2nc3ccccc3s2)CC1CCO (centres unmarked) | -67.7
43 | COc1ccc(-c2cc(=[NH+]c3cccc(C(=O)O)c3)c3cc(C)ccc3o2)cc1.[O-][Cl+3]([O-])([O-])[O-] | 6.72
44 | COc1ccc(CN2CCNC(=O)C2CC(=O)N(C)CCC2CCOCC2)cc1OC (centres unmarked) | 13.7
45 | COc1ccc(COc2ccc(S(=O)(=O)N3CCCC3)cc2C(N)=O)cc1F | 17.7
46 | Cc1ccc(C2=CC(=O)C[C@H](c3ccc(F)cc3)C2)cc1 | 14.5
47 | COc1cc(-c2nc3ccccn3c2NCC2CCCO2)ccc1O (centres unmarked) | 2.7
48 | COc1ccc(OCC(O)CN2CCN(CC(O)COc3ccc(OC)cc3)CC2)cc1 (centres unmarked) | 3.29

Row | SMILES | hERG current change (%, negative = inhibition) at 1uM [%]
49 | Cl.Nc1nc(N2CCCCC2)nc2ccccc12 | -15.9
50 | CCOc1ccc(NC(=O)CN2CCN(CC(=O)Nc3ccccc3OC)CC2)cc1 | -30.9
51 | CC(C)CC(=O)Nc1nc2ccc(S(C)(=O)=O)cc2s1 | 4.38
52 | COCC(=O)Nc1c(C(=O)N2CCCC2)oc2ccccc12 | 8.9
53 | CC(C)CC(=O)Nc1nnc(S(=O)(=O)N(C)Cc2ccco2)s1 | 21
54 | O=C(N/N=C/c1cccc([N+](=O)[O-])c1O)C(O)(c1ccccc1)c1ccccc1 | 18.6
55 | CCNC1=C(Cl)C(=O)c2ccccc2C1=O | 14.3
56 | CN(C)S(=O)(=O)c1ccc(C(=O)OCCCN=C2NS(=O)(=O)c3ccccc32)cc1 | -5.83
57 | CCN(CC)CCn1nc2c3c(cccc3c1=O)-c1ccccc1-2 | -50
58 | OCCC1CN(Cc2cc(F)ccc2-n2cccn2)CCN1C1CCCC1 (centres unmarked) | 3.09
59 | COc1cccc(OC)c1OCCCN1CCC(Cc2ccccc2)CC1.O=C(O)C(=O)O | -79.3
60 | Clc1ccccc1C1=Nn2c(nnc2-c2ccco2)SC1 | 4.48
61 | Cc1ccc(NC(=O)CCc2ccc(C)o2)cc1 | 7.21
62 | CCOc1ccc(S(=O)(=O)N/N=C(\C)c2ccc(Cl)c(Cl)c2Cl)cc1 | 12.1
63 | N/C(Cc1ccccc1Sc1ccccc1)=N\O.O=C(O)/C=C\C(=O)O | 4.44
64 | C(=N\n1cnnc1)/c1cccs1 | 5.5
65 | CC(C)(C)NCC(O)(c1ccc(Cl)cc1)c1ccc(Cl)cc1 | 13
66 | O=C(Cc1ccccc1)N1CCN(c2ccc([N+](=O)[O-])cc2)CC1 | -36.4
67 | Cc1onc(-c2ccccc2)c1C(=O)OCc1nnc(-c2ccccc2)o1 | 5.73
68 | COC(=O)C1=C(C)N(C)C(C)=C(C(=O)OC)C1c1ccc(F)c(Br)c1 | 6.36
69 | O=C(c1cc2ccccc2o1)c1nc2c(n1O)CCCCC2 | 9.78
70 | N#Cc1c(NC(=S)NC(=O)C2CCCC2)sc2c1CCCCC2 | 10.1
71 | COC(=O)CCC(=O)N(C)CC1CCCN(CCc2cccc(C(F)(F)F)c2)C1 (centres unmarked) | -39.9
72 | O=C(CSc1nn(-c2ccc(F)cc2)c(=S)s1)N1CCN(C(=O)c2ccco2)CC1 | -64.6

Row | SMILES | hERG current change (%, negative = inhibition) at 1uM [%]
73 | Cc1cc(Cl)c(OCCCNC2CCCC2)c(Br)c1.O=C(O)C(=O)O | -6.84
74 | O=C(NC1CCCCC1)c1ccc(NS(=O)(=O)c2cccc3cccnc23)cc1 | 12.5
75 | CC(=O)c1cccc(NC(=O)C2CCN(S(C)(=O)=O)CC2)c1 | 10.7
76 | COc1ccc(NC(=O)c2ccc(NC(=O)c3cccs3)cc2)cc1 | 0.302
77 | COc1ccc(-[n+]2c(-c3ccccc3)cc(-c3ccc(C)cc3)cc2-c2ccccc2)cc1.[O-][Cl+3]([O-])([O-])[O-] | -52
78 | COc1ccc(C2c3ccc(O)cc3Oc3ncn(Cc4ccccc4)c(=N)c32)cc1OC (centres unmarked) | -0.742
79 | Cc1ccc(OC(=O)c2ccc3nc(C)sc3c2)cc1 | 10
80 | O=[N+]([O-])c1ccc(-n2nncc2-c2ccccc2)cc1 | 0.0452
81 | O=C(Nc1ccc2oc(-c3ccncc3)nc2c1)c1ccccc1F | 7.55
82 | O=C(CN1CCCC1)Nc1ccccc1Sc1ccc(Cl)cc1 | -0.77
83 | CN(CCOc1ccccc1)C(=O)C1CCC(=O)N(CCc2ccc(Cl)cc2)C1 (centres unmarked) | -51.2
84 | CCN(CC)CC(=O)Nc1cc(N(C)C)nc2ccccc12.O=C(O)C(=O)O | 6.57
85 | O=C(c1nc2ccccn2c1CN1CCC(Cc2ccccc2)CC1)N1CCCC1 | -54.2
86 | OCCC1CN(Cc2ccc3nsnc3c2)CCN1CCc1ccccc1 (centres unmarked) | -73.7
87 | O=c1ccc(-c2nc3ccccc3n2Cc2ccc(Cl)cc2)c[nH]1 | -50.5
88 | O=C(CC1CC2CCC1C2)NCCc1ccc(Cl)cc1 (centres unmarked) | -0.305
89 | CCO.CN1CC=C2C(C#N)=C(N)C(C#N)(C#N)[C@H](c3ccoc3)[C@H]2C1 | 6.1
90 | C/C(=N\N1C(=O)CSC1=S)c1ccc(Br)cc1 | 1.48
91 | Cn1nc([N+](=O)[O-])nc1Sc1nnnn1-c1ccc(C(=O)O)cc1 | 8.97
92 | O=C(NCC1COc2ccccc2O1)c1ccc(NC(=O)c2ccco2)cc1 (centres unmarked) | -1.42
93 | COc1ccccc1N1CCN(CCCC(=O)c2ccc(F)cc2)CC1 | -43.2
94 | O=C(N/N=C/c1cc(Cl)cc([N+](=O)[O-])c1O)C(O)(c1ccccc1)c1ccccc1 | -62.4
95 | CCN1CCc2c(sc(NC(=S)NC(=O)c3ccco3)c2C(N)=O)C1 | 15.8
